Experimental data as given in PubChem BioAssay.
Activity calls are given as the source filed them.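 How the source made its calls, unless noted: active means inhibition above 20% together with a positive visual image hit; inconclusive means visual image hit but inhibition not above 20%; inactive means no visual image hit.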 Where a SMILES comes first, the peptide text is derived from it. The star is where a group is joined. Boc = CC(C)(C)OC(=O)*

Experiments:
[1] = inhibitors of TNFa-induced NFkB p65 translocation, primary screen, imaging, HUVEC, MLSMR starter and 10KST1 sets (AID 438); settings: HUVEC TNFa-induced p65 nuclear translocation; cell count: measured here: nuclei count (cytotoxicity indicator), at 2.08 µM; inhibition: at 2 µM, stronger effect = higher value, 0% TNFa-plus-vehicle, 100% no-TNFa wells;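 further: compound added about 3h40 before a 20 min TNFalpha stimulation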;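 on inhibition: signal is the nuclear over cytoplasmic p65 intensity ratio per well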
[2] = inhibitors of mutant huntingtin aggregation, primary screen, imaging, exon1htt(103Q)mCFP cells, high-content imaging (AID 483;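 active means visual image review flags a hit and inhibition of aggregation exceeds 20%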;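 further: compound exposure lasted 3 days before fixation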;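 on nuclei count: percent of the per-plate median nuclei count of sample wells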); settings: exon1htt(103Q)mCFP cell line, aggregate imaging, at 2 µM; inhibition of aggregation: stronger effect = higher value; nuclei count: measured here: cell count, toxicity
[3] = inhibitors of E-selectin induction by TNFa, primary screen, imaging, HUVEC, immunofluorescence, MLSMR starter and 10KST1 sets (AID 487;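 active means visually confirmed hit in the image check and inhibition above 20%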;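 on inhibition: signal is fraction of cell area covered by stained E-selectin grains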;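 on nuclei count: 100% = median nuclei count of all wells on the same plate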); settings: HUVEC TNFalpha-induced E-selectin immunofluorescence imaging, at 2 µM; inhibition: stronger effect = higher value; nuclei count: measured here: cell number, toxicity
[4] = biological target: Voltage-gated potassium channel subunit beta-2 (Rattus norvegicus) (UniProt P62483); experiment: KvBeta enzyme negative modulators, primary screen, biochemical, NADPH fluorescence (AID 622;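 active means fluorescence slope higher than the sample average by over 3 SD, cut at about -0.22 in these data, passing the limit was not always enough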;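 further: slope of raw intensity against log time taken from 70 to 1610 s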); settings: recombinant KvBeta, 4-cyanobenzaldehyde reduction, at 10 µM, stronger effect = higher value
Chain of Voltage-gated potassium channel subunit beta-2 (Rattus norvegicus) (P62483 whole entry, looked up): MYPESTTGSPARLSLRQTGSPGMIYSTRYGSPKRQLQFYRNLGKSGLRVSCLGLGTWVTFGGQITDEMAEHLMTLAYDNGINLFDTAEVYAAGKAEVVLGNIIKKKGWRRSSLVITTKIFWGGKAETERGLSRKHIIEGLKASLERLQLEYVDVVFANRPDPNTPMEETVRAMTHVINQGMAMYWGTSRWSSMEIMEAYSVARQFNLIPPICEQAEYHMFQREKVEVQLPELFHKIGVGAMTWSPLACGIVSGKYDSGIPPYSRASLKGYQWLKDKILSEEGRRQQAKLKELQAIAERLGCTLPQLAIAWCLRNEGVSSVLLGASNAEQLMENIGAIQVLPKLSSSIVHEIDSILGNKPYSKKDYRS

[5] = biological target: Voltage-gated potassium channel subunit beta-2 (Rattus norvegicus) (UniProt P62483); experiment: KvBeta positive modulators, primary screen, biochemical, NADPH fluorescence (AID 623;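 active means NADPH fluorescence slope more negative than the mean of all samples by about 3 SD, 99.7% confidence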;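 further: fluorescence intensity change per second fitted from 20 to 320 s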); settings: Recombinant KvBeta, NADPH fluorescence decrease slope, 10 min; at 10 µM; stronger effect = lower value
[6] = biological target: Alpha-2C adrenergic receptor (Homo sapiens) (UniProt P18825); experiment: modulators of alpha2C/GIRK thallium flux, primary screen, cell-based, HEK293 alpha2C/GIRK1/2 (AID 624;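 active means fluorescence slope after compound addition differing from the mean of all screened samples at 99.7% confidence, in either direction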;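 further: slope of fluorescence ratio to pre-addition baseline per second over 15 to 24 s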); settings: thallium flux BTC fluorescence, at 10 µM, actives lie on both sides
Chain of Alpha-2C adrenergic receptor (Homo sapiens) (P18825 whole entry, looked up): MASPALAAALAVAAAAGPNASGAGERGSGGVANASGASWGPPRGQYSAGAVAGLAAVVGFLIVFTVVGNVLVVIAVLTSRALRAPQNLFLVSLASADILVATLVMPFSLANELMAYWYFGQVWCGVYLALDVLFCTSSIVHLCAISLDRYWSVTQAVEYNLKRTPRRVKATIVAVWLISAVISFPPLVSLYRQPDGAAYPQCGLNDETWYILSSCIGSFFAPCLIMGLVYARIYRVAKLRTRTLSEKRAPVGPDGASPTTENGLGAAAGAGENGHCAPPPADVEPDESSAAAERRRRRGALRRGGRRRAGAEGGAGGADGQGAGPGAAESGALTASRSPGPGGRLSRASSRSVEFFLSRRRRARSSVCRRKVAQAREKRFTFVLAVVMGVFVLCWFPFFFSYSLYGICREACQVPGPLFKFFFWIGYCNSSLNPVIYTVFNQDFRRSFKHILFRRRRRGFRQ

[7] = inhibitors of Sendai virus-induced IRF3 signaling, primary screen, TLR/RLR signaling modifier project, cell-based, Sendai virus stimulus, luciferase, 10K MLSCN set (AID 602276;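 active means inhibition at or above 50% at 10 µM; inactive means inhibition below 50%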;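 further: firefly luciferase from ISG56 promoter only with Renilla not read in this screen; 0% = Sendai virus plus DMSO and 100% = medium plus DMSO without virus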); settings: HEK293 RL24 IRF3 luciferase reporter, at 10 µM, stronger effect = higher value
[8] = inhibitors of poly I:C-induced TLR3 signaling, primary screen, cell-based, poly I:C stimulus, luciferase, 10K MLSCN set (AID 602277;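 active means inhibition of the reporter signal at or above 50%; inactive means inhibition below 50%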); settings: HEK293-TLR3 RL24 IRF3 luciferase reporter, at 10 µM, stronger effect = higher value

| Structure (SMILES) | cell count [1] | inhibition [1] | inhibition of aggregation [2] | nuclei count [2] [%] | inhibition [3] | nuclei count [3] [%] | fluorescence slope [4] | NADPH fluorescence slope [5] | slope [6] | inhibition [7] | inhibition [8] |
| --- | --- | --- | --- | --- | --- | --- | --- | --- | --- | --- | --- |
| C/C(N)=C(/C#N)C(=O)COC(=O)CCSc1ccccc1 | 422 | 3.1% (inactive) | 7.6% (inactive) | 117 | -20.4% (inactive) | 107 | -0.464 (inactive) | -6.7e-05 (inactive) | 0.00505 (inactive) | 13.7% (inactive) | -9.84% (inactive) |
| O=C1N2c3ccccc3CCc3cccc(c32)C1(O)C(F)(F)F (stereo not drawn) | 747 | 4.7% (inactive) | 0.2% (inactive) | 82.6 | -28% (inactive) | 86.8 | -0.641 (inactive) | 1.4e-06 (inactive) | 0.00675 (inactive) | 17.9% (inactive) | 12.7% (inactive) |
| CCN(CC)CC(C)CNC(=O)CC(C(=O)N1CCc2ccccc21)n1ccnc1 (stereo not drawn) | 604 | -10% (inactive) | 10.7% (inactive) | 98.5 | -125% (inactive) | 110 | -0.464 (inactive) | 6.1e-05 (inactive) | 0.00462 (inactive) | 3.93% (inactive) | 11% (inactive) |
| CC(=O)C1=C(C)NC(=O)NC1c1cccc(O)c1 (stereo not drawn) | 454 | 7.3% (inactive) | 0% (inactive) | 111 | -36.2% (inactive) | 110 | -0.399 (inactive) | -5e-05 (inactive) | 0.00509 (inactive) | 14.2% (inactive) | 16% (inactive) |
| CCOCCOc1nc2c(c(=O)n(C)c(=O)n2C)n1Cc1ccc(C)cc1 | 830 | 2.3% (inactive) | -33.5% (inactive) | 102 | -35.1% (inactive) | 114 | -0.46 (inactive) | 5.4e-05 (inactive) | 0.00568 (inactive) | -11.5% (inactive) | -21.6% (inactive) |
| CCCS(=O)(=O)Nc1c(C(=O)O)[nH]c2ccccc12 | 665 | -11.9% (inactive) | -26.1% (inactive) | 108 | -79.9% (inactive) | 147 | -0.415 (inactive) | -3.3e-05 (inactive) | 0.00314 (inactive) | 12.6% (inactive) | 29% (inactive) |
| Cc1cc(NC(=O)c2cccc(S(=O)(=O)N3CC(c4ccccc4)CC3=O)c2)no1 (stereo not drawn) | 873 | -1.2% (inactive) | 2.3% (inactive) | 107 | -44.9% (inactive) | 121 | -0.562 (inactive) | -5.1e-05 (inactive) | 0.00664 (inactive) | 8.54% (inactive) | 25.9% (inactive) |
| Cc1ccc(N2CCN(c3ccc(C)cc3)C(CC(=O)O)C2=O)cc1 (stereo not drawn) | 549 | -4.7% (inactive) | 3.3% (inactive) | 92.3 | 12.6% (inactive) | 108 | -0.499 (inactive) | 1.5e-05 (inactive) | 0.00583 (inactive) | 5.38% (inactive) | 4.47% (inactive) |
| O=C(O)c1cccc(S(=O)(=O)N2CCOCC2)c1 | 378 | -0.6% (inactive) | 12.5% (inactive) | 95.2 | 20.2% (inactive) | 99.4 | -0.472 (inactive) | -0.000388 (inactive) | 0.00562 (inactive) | -16% (inactive) | -15.1% (inactive) |
| CCOc1ccc(NC(=O)CN2C(=O)C3CCCN3C2=O)cc1 (stereo not drawn) | 551 | -13.7% (inactive) | -2.3% (inactive) | 102 | -48.6% (inactive) | 110 | -0.572 (inactive) | 1.4e-05 (inactive) | 0.00647 (inactive) | 3.2% (inactive) | 8.26% (inactive) |
| CSCCC(NC(=O)OC(C)(C)C)C(=O)NC(CC(C)C)C(N)=O (stereo not drawn) (Boc-Met-Leu-NH2; configuration not given here) | 396 | -2.1% (inactive) | -0.6% (inactive) | 114 | 7.9% (inactive) | 101 | -0.577 (inactive) | 3.1e-05 (inactive) | 0.00653 (inactive) | 5.67% (inactive) | 22% (inactive) |
| COCCn1c(C)cc(C(=O)COC(=O)CCN2C(=O)c3ccccc3C2=O)c1C | 287 | 3.2% (inactive) | 17.1% (inactive) | 96.8 | -6.1% (inactive) | 97.3 | -0.528 (inactive) | 6.5e-06 (inactive) | 0.00506 (inactive) | 3.96% (inactive) | 4.05% (inactive) |
| COc1ccc(OC)c(C(=O)CSc2nnc(-c3ccc(OC)c(OC)c3)o2)c1 | 399 | 1% (inactive) | 44.4% (active) | 15.1 | -114% (inactive) | 181 | -0.458 (inactive) | 3.9e-05 (inactive) | 0.00796 (inactive) | 12% (inactive) | 21.8% (inactive) |
| COc1ccc(-c2ccc(-c3noc(-c4ccccc4)n3)c(OC)n2)cc1 | 359 | 1.8% (inactive) | -12.7% (inactive) | 84.2 | 5% (inactive) | 88.8 | -0.0356 (inactive) | -4.5e-06 (inactive) | 0.0074 (inactive) | -7.23% (inactive) | -29.4% (inactive) |
| O=C(C1CCCN(S(=O)(=O)c2ccc(Br)s2)C1)N1CCCCCC1 (stereo not drawn) | 217 | -1.9% (inactive) | 5.7% (inactive) | 75.1 | 30.6% (inactive) | 31.6 | -0.378 (inactive) | -4.5e-05 (inactive) | 0.00305 (inactive) | 2.37% (inactive) | 13.4% (inactive) |
| Cc1onc(-c2c(Cl)cccc2Cl)c1C(=O)NCC1CCCO1 (stereo not drawn) | 394 | 6.8% (inactive) | 15.4% (inactive) | 87.4 | -10.7% (inactive) | 113 | -0.519 (inactive) | 1.7e-05 (inactive) | 0.00578 (inactive) | -10.3% (inactive) | 10.7% (inactive) |
| CCN(CC)Cc1csc(C(N)=O)c1 | 617 | -1.2% (inactive) | 0.5% (inactive) | 102 | -26% (inactive) | 83 | -0.612 (inactive) | -6.9e-06 (inactive) | 0.00652 (inactive) | 5.97% (inactive) | 23.4% (inactive) |
| C=CCSC1=C(C#N)C(c2ccccc2OCC)CC(=O)N1 (stereo not drawn) | 328 | -4.1% (inactive) | 12.8% (inactive) | 99 | 12.5% (inactive) | 105 | -0.306 (inactive) | 1.7e-05 (inactive) | 0.00314 (inactive) | 6.62% (inactive) | 24.6% (inactive) |
| C=CCN1C(=O)C2(/C(=C(\O)c3ccc4c(c3)OCCO4)C(=O)C(=O)N2CCCOC)c2ccccc21 (stereo not drawn) | 390 | 8.6% (inactive) | 0.7% (inactive) | 104 | -37.2% (inactive) | 128 | -0.465 (inactive) | -1.1e-05 (inactive) | 0.00507 (inactive) | 20.5% (inactive) | 21.2% (inactive) |
| COc1ccc(C(=O)Nc2ccccc2C(=O)NCCN2CCOCC2)cc1 | 462 | -2.2% (inactive) | -3.2% (inactive) | 98.2 | -23.5% (inactive) | 103 | -0.429 (inactive) | -1.1e-05 (inactive) | 0.00486 (inactive) | -23.4% (inactive) | -25.1% (inactive) |
| O=C(c1ccncc1)N1CCN(C(=O)c2cccs2)CC1 | 454 | -3.3% (inactive) | 1.6% (inactive) | 110 | 0.5% (inactive) | 106 | -0.459 (inactive) | -3e-05 (inactive) | 0.00631 (inactive) | 12.1% (inactive) | 14.2% (inactive) |
| COc1ccc(CN(C(=O)c2oc3ccccc3c2C)C2CCS(=O)(=O)C2)cc1 (stereo not drawn) | 592 | 1.7% (inactive) | 7.1% (inactive) | 87.3 | -5.9% (inactive) | 102 | -0.444 (inactive) | 2.9e-05 (inactive) | 0.00692 (inactive) | -2.17% (inactive) | 8.82% (inactive) |
| COc1ccc(NS(=O)(=O)c2ccc(NC(C)=O)cc2)cc1OC | 352 | -8.4% (inactive) | 2.1% (inactive) | 99.6 | -3.3% (inactive) | 76.2 | -0.379 (inactive) | 1.1e-05 (inactive) | 0.00616 (inactive) | -6.14% (inactive) | -66.4% (inactive) |
| CC(C)(CSc1nncn1N)NS(=O)(=O)c1ccc(Cl)cc1 | 690 | -4.4% (inactive) | 11.7% (inactive) | 58.2 | -17.3% (inactive) | 108 | -0.447 (inactive) | -4.4e-05 (inactive) | 0.00436 (inactive) | -0.22% (inactive) | 4% (inactive) |
| COCCNC(=O)C1CCCN(c2ncccn2)C1 (stereo not drawn) | 648 | 7.5% (inactive) | 5.6% (inactive) | 100 | 98.1% (active) | 76.1 | -0.539 (inactive) | -6.8e-05 (inactive) | 0.00583 (inactive) | 14.2% (inactive) | 20.8% (inactive) |
| CCOC(=O)N1CCN(C(=O)Cn2ncn3nc(-c4cccs4)cc3c2=O)CC1 | 313 | -0.8% (inactive) | 14.8% (inactive) | 79.5 | 9.5% (inactive) | 88.5 | -0.404 (inactive) | 2e-05 (inactive) | 0.00387 (inactive) | -1.73% (inactive) | -47.5% (inactive) |
| COc1ccc(N2C(N)=C(C#N)C(c3cccnc3)C3=C2CC(C)(C)CC3=O)cc1 (stereo not drawn) | 446 | -7.5% (inactive) | -1.2% (inactive) | 97.7 | -1.3% (inactive) | 104 | -0.461 (inactive) | -0.000329 (inactive) | 0.00535 (inactive) | 37.2% (inactive) | 38.7% (inactive) |
| O=C(NCc1ccco1)C(c1ccco1)N(C(=O)Cn1nnc2ccccc21)c1ccc2c(c1)CCC2 (stereo not drawn) | 329 | -8% (inactive) | -0.5% (inactive) | 103 | 23.8% (inactive) | 104 | -0.519 (inactive) | -6.5e-06 (inactive) | 0.00472 (inactive) | 14.9% (inactive) | 21.8% (inactive) |
